Rows were chosen to be rich in hits. Some 8.9% of all compounds tested hit in one or more screens of this group.
MCF10A rereplic = A quantitative high throughput screen for small molecules that induce DNA re-replication in MCF 10a normal breast cells | Potency, µM (doses to about 46.1 µM), actives largely listed as activators | AID 624296, 2012 | MCF 10A DNA re-replication, Hoechst nuclear intensity, 48 h | actives 2.9% (n = 350,000); note: nearly all actives have a fitted effect of over 50% in size
D3 ag = qHTS of D3 Dopamine Receptor Agonist: qHTS; max activation, %; actives 0.58% (n = 410,000); D3R DiscoveRx beta-arrestin cells, luminescence, 90 min; in the data active = max activation above about 30%
Target sequence (P35462 whole entry, looked up): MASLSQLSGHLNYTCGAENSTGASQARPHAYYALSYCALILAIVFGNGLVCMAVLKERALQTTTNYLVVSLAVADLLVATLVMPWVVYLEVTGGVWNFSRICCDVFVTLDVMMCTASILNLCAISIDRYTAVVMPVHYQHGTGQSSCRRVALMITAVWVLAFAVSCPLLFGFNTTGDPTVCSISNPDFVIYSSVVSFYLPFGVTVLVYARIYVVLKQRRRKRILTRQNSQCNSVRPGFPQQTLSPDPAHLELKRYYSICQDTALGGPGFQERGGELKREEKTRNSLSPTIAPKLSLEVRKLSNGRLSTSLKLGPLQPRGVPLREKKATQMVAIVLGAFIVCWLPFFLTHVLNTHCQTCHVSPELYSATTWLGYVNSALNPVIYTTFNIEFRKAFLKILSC
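Agonist-mode cell screen: cells plated at 1500/well and incubated overnight at 37 °C, then exposed to library compounds for 90 min at 37 °C. Detection reagent was added for 30–60 min at room temperature, and luminescence was read.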
DRD3 antagonist = qHTS of D3 Dopamine Receptor Antagonist: qHTS | D(3) dopamine receptor (Homo sapiens), P35462 | D3R cells, DiscoveRx beta-arrestin luminescence, antagonist mode; stronger effect = lower value | max response, negative = inhibition, % | actives 2.5% (n = 360,000); in the data active = max response below about -50%; inconclusive = no clear call, values can overlap the other calls
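Cells plated overnight at 1500 cells/well, then exposed to library compounds with dopamine controls for 90 minutes at 37 degrees C. DiscoveRx reagent added for 30–60 minutes at room temperature; luminescence read, quantitative HTS format.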
KB-3-1 cytotox = qHTS assay for MDR1-selective chemotherapeutics: Primary screen using the parental adenocarcinoma cell KB-3-1; KB-3-1 viability, CellTiter-Glo ATP luminescence, 72 h; Potency, µM (top dose mostly 46.1 µM), most hits filed as cytotoxic; actives 1.4% (n = 400,000); AID 1347075, 2019; note: nearly all actives have a fitted effect of over 60% in size
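Using CellTiter-Glo luminescence, growth of non-resistant KB-3-1 adenocarcinoma cells is assessed 72 h after pin-tool compound addition at 37 °C. Normalized responses across the concentration series yield fitted curves.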
SW480 rereplic = A quantitative high throughput screen for small molecules that induce DNA re-replication in SW480 colon adenocarcinoma cells. SW480 DNA re-replication, Hoechst DNA content imaging, 48 h. Potency, µM (doses to about 46.1 µM), hits mostly activators. actives 1.8% (n = 340,000); note: nearly all actives have a fitted effect of over 55% in size
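Readout is total intensity of Hoechst-stained nuclei, excited at 405 nm and collected at 500-530 nm. Compound treatment lasted 48 hr at 37 C in 5% CO2 before staining.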
KB-V1 MDR tox = qHTS assay for MDR1-selective chemotherapeutics: Primary screen using the drug-selected MDR subline cells KB-V1; KB-V1 MDR cells viability, CellTiter-Glo, 72 h; actives 3.4% (n = 400,000); Potency, µM (top dose mostly 46.1 µM), hits mostly cytotoxic; note: nearly all actives have a fitted effect of over 60% in size
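Potencies derive from concentration-effect curves fitted to normalized luminescence (CellTiter-Glo) of KB-V1 cells treated for 72 h at 37 degrees C in phenol-red-free DMEM containing 10% FBS.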
A number is an active result; i = inactive; ? = inconclusive; nt = no result shown; [ ] = dose if it differs, or a comment. Unless noted, calls come from the whole dose curve; as a rule, active = well fitted curve in the direction sought with a large enough effect; inconclusive = small, poorly fitted or top-dose-only effect, or another doubt; inactive = no such curve, though single readings can be large; an effect the other way counts as inactive or inconclusive.

SMILES | MCF10A rereplic | D3 ag | DRD3 antagonist | KB-3-1 cytotox | SW480 rereplic | KB-V1 MDR tox
Nc1c(C(=O)NCCN2CCOCC2)c2nc3ccccc3nc2n1CCc1ccccc1 | 1.8µM | i | i | i | 16µM | 23µM
CCc1nn(CC(=O)Nc2ccc(N(CC)CC)cc2C)c(=O)c2cc3sccc3n12 | nt | i | nt | i | nt | i
C/C(N)=C(/C#N)C(=O)CSc1nc2ccccc2c(=O)n1-c1ccccc1C | i | i | i | i | i | i
CCc1cccc(OCCCCNCCOC)c1 | i | i | -67 | i | i | i
COC(=O)c1sc(NC(=O)COc2cccc3ccccc23)nc1C | 18µM | i | i | i | i | ?
CCc1ccc(NC(=O)c2sc3nc(C)c(C(=O)Nc4ccc(C)cc4C)c(-c4ccco4)c3c2N)cc1 | nt | i | nt | i | nt | i
COc1ccccc1-c1nnc2sc(-c3ccc(N(C)C)cc3)nn12 | ? | i | i | 0.29µM | ? | 0.058µM
O=C(NCc1ccc(Cl)cc1)c1ccc(NC(=O)N2CC3CCCN3c3ccccc32)cc1 (centres undefined) | nt | i | nt | i | nt | i
O=c1oc2ccc3ccccc3c2cc1-c1nnc(-c2ccccc2)o1 | 1µM | i | i | i | i | ?
O=C(Nc1nc(-c2ccc(Br)cc2)ns1)c1ccccc1F | nt | i | nt | nt | nt | nt
O=C(CSc1nncs1)N1c2ccccc2Sc2ccccc21 | 8.2µM | i | i | i | 21µM | ?
COc1cccc(CNC(=O)Cn2c(=O)cc(C(F)(F)F)c3c(C)nn(C)c32)c1OC | nt | i | nt | i | nt | i
O=c1c2sc3nc(N4CCOCC4)c4c(c3c2ncn1CCc1ccccc1)CCCC4 | ? | i | i | i | i | 2.3µM
COc1ccccc1CNC(=O)CCn1c(=O)c2ccccc2n(CC(=O)Nc2ccc(C)cc2C)c1=O | nt | i | nt | i | nt | i
Cc1ccc2cc(C3CC(c4ccco4)=NN3S(=O)(=O)c3ccccc3)c(Cl)nc2c1 (centres undefined) | i | i | i | ? | i | i
CCC(C(=O)N1CCN(c2cc(Cl)ccc2C)CC1)n1nc(C)c2sc3ccccc3c2c1=O (centres undefined) | nt | i | nt | i | nt | i
CC1=C(C(=O)Nc2cccnc2)C(c2cccc(O)c2)n2nc(SCc3ccccc3)nc2N1 (centres undefined) | nt | i | nt | i | nt | ?
COc1ccc(-c2c/c(=N\c3nc(-c4ccccc4)c(C)s3)c3ccccc3o2)cc1O | ? | i | ? | 5.2µM | ? | 5.8µM
Cc1cccc(C(=O)Nc2nc3c(s2)CCCC3)c1 | nt | i | nt | nt | nt | nt
COc1ccc(C(=O)Nc2ccccc2N2CCOCC2)cc1[N+](=O)[O-] | i | i | i | i | i | 21µM
Cc1ccc(C2=NN(Cc3nnc(-c4ccccc4)o3)C(=O)SC2)cc1 | ? | i | i | i | i | 13µM
CCOC(=O)c1ccccc1NC(=O)c1c(F)c(F)c(F)c(F)c1F | 21µM | i | i | i | ? | i
CC1=CC(=O)C=C(C)C1=NOS(=O)(=O)c1ccccc1 | 7.3µM | i | -56 | ? | 7.3µM | ?
Cc1cccc(N(CC(=O)N(C)Cc2ccccc2)S(=O)(=O)c2ccccc2)c1C | nt | i | nt | i | nt | ?
CCOC(=O)N1CCc2c(sc3c2c(=O)n(CCc2ccccc2)c(=O)n3Cc2ccc(F)cc2)C1 | nt | i | nt | nt | nt | nt
CCOC(=O)/C(=N/Nc1ccccc1)c1csc(Nc2ccccc2)n1 | ? | i | i | i | ? | ?
CCn1c2ccccc2c2nnc(SCC(=O)Nc3ccccc3OC)nc21 | nt | i | nt | nt | nt | nt
Cc1ccccc1C1C(C#N)=C2N=C(N)c3c(sc4c3CCCCC4)N2C2=C1C(=O)CC(C)(C)C2 (centres undefined) | i | i | -61 | i | ? | i
O=C(Cn1c(=O)c(=O)n(Cc2ccccc2)c2ccc(Cl)cc21)Nc1cccc(F)c1 | i | i | i | i | i | 13µM
C[C@@H](C(=O)Nc1ccc2ccccc2c1)[C@H]1C[C@]1(C)[C@H](NC(=O)c1cnccn1)c1ccccc1 | i | i | i | i | ? | ?
